# Screen size: about 360,000 compounds; about 25,000 (6.9%) were called active. Inconclusive results (about 9%) are left out. The sample holds actives, similar compounds and a random draw of the others, so the mix is not that of the screen. Values without a mark were called inactive. Calls follow the shape of the dose curve; as a rule, active = well fitted inhibition curve with a large enough effect; inconclusive = small, poorly fitted or top-dose-only effect; inactive = flat fitted curve, though single readings scatter.
# Biological target: Luciferin 4-monooxygenase (Photinus pyralis) (UniProt P08659)
# Sequence (P08659 whole entry, looked up): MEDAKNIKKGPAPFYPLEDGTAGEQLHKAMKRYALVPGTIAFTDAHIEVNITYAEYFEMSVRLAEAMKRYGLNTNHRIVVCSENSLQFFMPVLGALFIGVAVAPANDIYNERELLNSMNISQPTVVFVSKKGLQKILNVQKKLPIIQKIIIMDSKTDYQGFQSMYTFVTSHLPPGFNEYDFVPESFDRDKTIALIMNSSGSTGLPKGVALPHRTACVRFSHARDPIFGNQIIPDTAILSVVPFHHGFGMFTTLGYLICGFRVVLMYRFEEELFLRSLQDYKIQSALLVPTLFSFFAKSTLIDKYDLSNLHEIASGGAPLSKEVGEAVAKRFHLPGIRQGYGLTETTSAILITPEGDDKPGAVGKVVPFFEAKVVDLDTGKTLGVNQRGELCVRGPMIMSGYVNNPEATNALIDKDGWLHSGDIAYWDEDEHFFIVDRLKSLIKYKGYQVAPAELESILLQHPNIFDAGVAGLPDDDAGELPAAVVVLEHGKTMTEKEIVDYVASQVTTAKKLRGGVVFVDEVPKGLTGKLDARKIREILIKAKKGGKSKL
# Experiment: qHTS profiling assay for firefly luciferase inhibitor/activator using purifed enzyme and Km concentrations of substrates (counterscreen for miR-21 project); also: nearly all actives have a fitted effect of over 55% in size;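 as to activity change, negative = inhibition: plate controls were vehicle for no effect and reference inhibitor for full effect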
# Settings: purified FLuc, luminescence inhibition; series mostly up to 57.5 µM; activity change, negative = inhibition: at the top concentration
# In short: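 Purified P. pyralis luciferase (10nM final) with 10uM D-luciferin and 10uM ATP (Km levels) in 50mM Tris acetate pH 7.5, 10mM Mg acetate, 0.01% Tween-20, 0.05% BSA; qHTS 6-point titration, ~60 µM downward; luminescence read.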
# Potency is read from the fitted curve at half-maximal effect.
Compound,"activity change, negative = inhibition",Potency
O=C(NCc1ccc(Cl)c(Cl)c1)c1cccnc1,3.25%,–
O=C(COc1ccccc1)OCc1cc(=O)n2nc(-c3cccs3)sc2n1,-5.56%,–
Cc1nn(CC(=O)NCCc2ccccc2)c(=O)c2c1sc1ccccc12,-0.483%,–
Cc1ccc(-c2nc(S(=O)(=O)c3ccc(C)cc3)c(N3CCCCCC3)o2)cc1,-8.52%,–
O=C(Nc1ccc2nc(SCC(=O)N3CCCc4ccccc43)sc2c1)c1ccc(Cl)cc1,-16.4%,–
O=C(Nc1cc(C(F)(F)F)ccc1Cl)c1cc2nc3c(c(C(F)(F)F)n2n1)CCCC3,–,2.69 µM (active)
COC(=O)Cc1cc(=O)n(-c2nc3ccccc3s2)[nH]1,–,16.9 µM (active)
Cc1cc(=O)oc(C)c1C(=O)NC1CC(C)(C)NC(C)(C)C1,3.1%,–
CCOc1ccc(C(=O)Nc2ccc3nc4c(c(Nc5ccccc5OC)c3c2)CCCC4)cc1,-11.2%,–
COc1ccc(S(=O)(=O)N(CC(=O)N/N=C/c2ccc(C(=O)O)cc2)Cc2ccccc2)cc1OC,2%,–
CCOc1cc(/C=C2\C(=N)N3N=C(C)SC3=NC2=O)ccc1OCCOc1ccccc1,1.67%,–
O=C(c1ccc(F)cc1)n1cc(C(=S)N2CCOCC2)c2ccccc21,-16.4%,–
Cc1ccc(S(=O)(=O)c2nc(-c3ccco3)oc2SCC(=O)Nc2ccc(F)cc2)cc1,-1.94%,–
COc1ccc(C(C)NC(=O)C23CC4CC(CC(C4)C2)C3)cc1 (centres undefined),-0.288%,–
CCC(=O)Nc1ccc2nn(-c3ccc(F)cc3)nc2c1,–,1.35 µM (active)
CCNCCC(=O)N1c2ccccc2Sc2ccc(NC(=O)OCC)cc21,2.62%,–
O=C(NCCCN1CCCC1=O)c1ccc(S(=O)(=O)Nc2ccccc2)cc1,-0.641%,–
CCNC(=O)CCc1nc(-c2ccc(C)cc2)no1,-17.9%,–
O=C(CCn1c(=O)c2ccccc2n(Cc2ccc(Cl)cc2)c1=O)NCc1ccc2c(c1)OCO2,-1.28%,–
COc1ccc(Cc2nc3ccc(C(=O)NCc4ccccc4Cl)cc3o2)cc1,-11%,–
O=C(Nc1cccc(O)c1)c1ccc(C(=O)c2ccccc2)o1,–,6.75 µM (active)
Cc1ccc(C2CCN(C(=O)c3cnn(-c4ccccc4Cl)c3C3CCN(C(=O)OC(C)(C)C)CC3)C2)cc1 (centres undefined),0.553%,–
CC(OC(=O)c1cc2ccccc2o1)C(=O)Nc1ccc(N2CCOCC2)cc1 (centres undefined),2.46%,–
Cc1nn(Cc2ccccc2)c(C)c1C(=O)NCCCN1CCCC1=O,-2.49%,–
CCc1ccc2oc(-c3ccc(NC(=O)c4cc5ccccc5o4)cc3)nc2c1,-0.596%,–
Cc1ccc(Nc2nc(N3CCOCC3)nc(N3CCOCC3)n2)cc1Cl,-1.72%,–

Compound,"activity change, negative = inhibition",Potency
COc1ccccc1NC(=O)C1=C(C)Nc2nc(SCC(=O)c3ccc(C)cc3)nn2C1c1ccccc1C (centres undefined),5.07%,–
Cn1c(SCC(=O)c2ccccc2)ncc(C(=O)Nc2ccc(F)cc2)c1=O,-4.55%,–
CN1CCN(C(=O)C(=O)c2cn(CC(=O)N3CCCC3)c3ccccc23)CC1,4.17%,–
Cc1ccc(Cl)cc1NC(=O)c1ccccn1,–,16.9 µM (active)
COc1ccc(S(=O)(=O)N2CCOC23CCN(S(=O)(=O)c2ccc([N+](=O)[O-])cc2)CC3)cc1,6.4%,–
CC(C)[C@H](NC(=O)c1ccc(F)cc1)C(=O)OCC(=O)NC(=O)c1cccn1C,0.441%,–
CC1CCC(NS(=O)(=O)c2ccc3c(c2)CC(=O)N3)CC1 (centres undefined),2.55%,–
Cc1cc(C)c(NC(=O)CS(=O)CC(=O)Nc2cccnc2)c(C)c1 (centres undefined),0.546%,–
Cc1cccc(OCC(=O)Nc2ccc(NC(=O)c3ccco3)c(C)c2)c1,1.53%,–
CC(C)CC(=O)Nc1ccc(Cc2ccncc2)cc1,–,inactive
COc1cccc(C(=O)NNS(=O)(=O)c2ccc(F)cc2)c1,-3.77%,–
COc1cccc(C2Nc3cccc4cccc(c34)N2)c1,–,26.9 µM (active)
COc1ccccc1-c1nnc(NC(=O)c2ccc3ncsc3c2)o1,–,13.5 µM (active)
CSCCNC(=O)c1ccc2nc(Cc3ccccc3F)oc2c1,–,19 µM (active)
Cc1nc(Nc2ccccc2F)c2nnn(Cc3ccccc3Cl)c2n1,-4.09%,–
COc1cc(/C=C(\C#N)c2nc3ccccc3[nH]2)ccc1O,–,4.78 µM (active)
CC(C)CN(Cc1c(O)ccc2c(=O)c(-c3ccccc3)coc12)CC(C)C,4.11%,–
CCn1c(CN2CCC(C)CC2)nc2cc(NC(=O)c3ccccc3[N+](=O)[O-])ccc21,5.45%,–
COc1ccc(CCNC(=O)c2c3c(nc4ccccc24)C(=O)N(C2CCCCC2)C3)cc1OC,-2.5%,–
CCN(CC)S(=O)(=O)c1ccc(C(=O)N=c2sc3cccc(OC)c3n2C)cc1,2.03%,–
CCOc1ccc(NC(=O)Cn2cc(C(=O)c3ccc(C)cc3)c(=O)c3cc4c(cc32)OCCO4)cc1,-1.33%,–
COc1cc(/C=C(\C#N)c2nc3c(s2)CC(C)CC3)ccc1O (centres undefined),–,0.675 µM (active)
CCN(CC)C(=O)Oc1ccc(OC(=O)N(CC)CC)cc1,0.534%,–
COc1ccc(OC)c(/C=N/NC(=O)c2ccc[n+](CC(=O)c3ccccc3)c2)c1,-5.82%,–
Cc1ccc(Cl)cc1N1CCN(S(=O)(=O)c2cc3[nH]c(=O)c(=O)[nH]c3cc2C)CC1,-6.22%,–
Cc1cc(N)n2nc(-c3ccc(C(C)(C)C)cc3)cc2n1,–,0.601 µM (active)

Compound,"activity change, negative = inhibition",Potency
COc1ccc(S(=O)(=O)N2CCN(C(C)C(=O)Nc3ccc(C(C)C)cc3)CC2)cc1 (centres undefined),-15.9%,–
CCc1c(C)sc(NC(=O)C2c3ccccc3Oc3ccccc32)c1C(=O)OC(C)C,0.745%,–
CCN(C(=O)COC(=O)c1c(C)nn(-c2ccccc2)c1Cl)c1c(N)n(Cc2ccccc2)c(=O)[nH]c1=O,-0.736%,–
Cc1cc(O)c(C(c2ccccc2)N2CCN(c3ccccc3F)CC2)c(=O)n1Cc1ccco1 (centres undefined),-13.9%,–
O=C(c1c(F)cccc1F)N1CCN(S(=O)(=O)c2ccc3c(c2)OCCO3)CC1,2.43%,–
O=C(NNC(=O)c1ccc(Cl)cc1Cl)c1cccs1,–,12 µM (active)
COc1ccccc1CNC(=O)COC(=O)CNS(=O)(=O)c1ccc(NC(C)=O)cc1,-0.864%,–
CO/N=C/CC(=O)c1ccc(OC)cc1,-0.488%,–
Cc1ccc(C)c(CN2C(=O)c3ccccc3S(=O)c3ccc(C(=O)N4CCOCC4)cc32)c1 (centres undefined),-4.41%,–
CCCNC(=O)C(CC)n1nc(CC)n2c(cc3oc(C)cc32)c1=O (centres undefined),-5.44%,–
COc1ccc(-c2cn3nc(N4CCC(C(=O)Nc5cccc(C)c5C)CC4)sc3n2)cc1,-1.45%,–
CCOc1ccc(NC(=O)Cn2c(C)ccc(C#N)c2=O)cc1,-4.3%,–
COc1ccc(NC(=O)CN(C)C(=O)/C=C/c2cn(Cc3ccccc3)nc2-c2cccnc2)cc1,-3.23%,–
O=C(c1cccc(S(=O)(=O)Nc2ccccc2Cl)c1)N1CCN(C(=O)c2ccco2)CC1,-4.73%,–
Cc1cccc(N2CCN(C(=O)c3cc4c(=O)oc5ccccc5c4s3)CC2C)c1 (centres undefined),–,inactive
COc1cccc(C(=O)NC(=O)Nc2ccc(-c3cc(C(F)(F)F)nn3-c3ccccc3)cc2)c1,-3.37%,–
CC(=O)Nc1ccc(NC(=O)CCN2C(=O)C3CC=CCC3C2=O)cc1 (centres undefined),4.45%,–
FC(F)(F)C1CCCN(c2nsc3ccccc23)C1 (centres undefined),–,9.53 µM (active)
Cc1ccc(S(=O)(=O)NCCc2nnc3ccc(SCc4cccnc4)nn23)cc1,-0.515%,–
COc1ccc(Cl)cc1C(=O)OCC(=O)NCc1cccs1,-0.894%,–
O=C(Cn1ccc(=O)[nH]c1=O)Nc1ccc(C(=O)O)c(O)c1,-4.38%,–
COc1cc(C(CC(=O)NCCC(C)C)N2Cc3ccccc3C2=O)cc(OC)c1OC (centres undefined),-0.101%,–
O=C(COC(=O)c1ccccc1SCC(=O)NC1CCCCC1)NC1CCCCC1,4.43%,–
Cc1ccc(S(=O)(=O)N2CCN(C(=O)c3ccccc3-c3nc4ccccc4s3)CC2)c(C)c1,0.348%,–
CCCn1c(CCNc2nc(-c3ccc(OC)cc3)cs2)nc2ccccc21,1.09%,–
Cc1cc(C)n(CCC(=O)N2CCN(S(=O)(=O)c3ccc(C)c(C)c3)CC2)n1,0.684%,–

Compound,"activity change, negative = inhibition",Potency
Cc1cc(=O)oc2cc(OCC(=O)Nc3nnc(C4CC4)s3)ccc12,1.19%,–
O=C(COC(=O)/C=C/c1cccs1)NC1CCCCC1,0.481%,–
FC(F)(F)c1cccc(N/N=C/c2ccccc2)c1,–,12 µM (active)
COc1ccc(NS(=O)(=O)c2cc(NC(=O)COc3ccccc3F)ccc2OC)cc1,-14.1%,–
Cc1cc(C(=O)Cn2cnc3cc([N+](=O)[O-])ccc3c2=O)c(C)n1CC1CCCO1 (centres undefined),-17.8%,–
O=C(Nc1ccc(CN2CCOCC2)cc1)c1cc(Cl)ccc1Cl,-1.52%,–
CCn1c(SCC(=O)N/N=C/c2ccccc2OCC(=O)O)nnc1-c1ccc(C(C)(C)C)cc1,–,26.9 µM (active)
O=C(NCc1ccc2c(c1)OCO2)c1ccc(Cl)s1,-19.5%,–
CCOC(=O)c1c(-c2ccc(-c3ccccc3)cc2)csc1NC(=O)CCC(=O)O,0.422%,–
COc1ccc(/C=N/NC(=O)CNC(=O)c2ccc(S(=O)(=O)N3CCCC3)cc2)c(OC)c1,-9.97%,–
Cc1ccccc1CSc1nnc(CCCCCNC(=O)OC(C)(C)C)o1,-18%,–
Cc1ccc(CNC(=O)Cn2c(=O)ccc3cc(S(=O)(=O)N4CCCC4)ccc32)cc1,-6.95%,–
COc1ccc(C(=O)OCC(=O)c2ccc(Cl)s2)c(OC)c1OC,–,21.3 µM (active)
COc1cccc(NC(=O)c2ccc(Cn3cc([N+](=O)[O-])cn3)o2)c1,-4.26%,–
Cc1cc(-c2n[nH]c(=S)n2/N=C/C(Br)=C/c2ccccc2)n[nH]1,-6.14%,–
COc1ccc(OC)c(CN2CCN(C(=O)CNC(=O)c3cc(C)cc(C)c3)CC2)c1,0.562%,–
O=S(=O)(Nc1ccc2nc(-c3ccco3)[nH]c2c1)c1ccccc1,–,12 µM (active)
COc1cccc(NC(=O)Nc2ccc3c(c2)N(C)C(=O)c2ccccc2S3)c1,1.22%,–
COc1ccc(CCNC(=O)c2nn(C)c3c2CSc2ccccc2-3)cc1OC,-17.3%,–
COc1ccc2[nH]c3ccc(OC)cc3c2c1,–,21.3 µM (active)
Cc1cccc(C(CC(=O)NCC2(c3ccccc3)CCCC2)c2ccccc2)c1O (centres undefined),1.15%,–
O=C(NCC1CCCO1)c1ccccc1-c1nc(-c2ccccc2Cl)no1 (centres undefined),–,12 µM (active)
COc1cccc2cc(C(=O)N3CCN(C(=O)c4ccccc4)CC3)c(=O)oc12,1.94%,–
O=[N+]([O-])c1ccc(N=Cc2c(O)ccc3ccccc23)cc1,-8.44%,–
CCc1cccc(NC(=O)CN(c2ccc(C)c(C)c2)S(=O)(=O)c2ccsc2C(=O)OC)c1,-0.926%,–
Cc1cc(C(=O)N/N=C/c2cc([N+](=O)[O-])cc(C)c2O)n[nH]1,-0.645%,–

# From PubChem BioAssay AID588342 (National Center for Advancing Translational Sciences (NCATS), 2011)
